# Screening results from PubChem.
# Sampled rows, rich in hits. Any-hit rate of the full collection: about 0.78%.
# LMP1 NFkB inh: inhibitors of Epstein-Barr LMP1-induced NF-kappaB reporter; 350,000 tested, 0.69% active; inhibition, % at 12.5 µM; AID 504558; LMP1-induced NF-kappaB luciferase reporter cells, luminescence; in the data active = inhibition above about 41%; inconclusive = no clear call, values can overlap the other calls;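 note: 0% = neutral control wells and 100% = reference inhibitor control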
# NR5A2 inv ag: NR5A2 inverse agonism in reporter assay | HEK293T StAR-luciferase reporter, LRH-1 transfected, 24 h | inhibition, % at 3.6 µM | AID 602396 | 360,000 tested, 0.13% active | O00482;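 active = inhibition above the mean inhibition of all tested compounds plus 3 SD, cut at about 73% in these data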;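 note: 0% = DMSO wells and 100% = reporter-only cells lacking LRH-1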
# Target sequence (O00482 whole entry, looked up): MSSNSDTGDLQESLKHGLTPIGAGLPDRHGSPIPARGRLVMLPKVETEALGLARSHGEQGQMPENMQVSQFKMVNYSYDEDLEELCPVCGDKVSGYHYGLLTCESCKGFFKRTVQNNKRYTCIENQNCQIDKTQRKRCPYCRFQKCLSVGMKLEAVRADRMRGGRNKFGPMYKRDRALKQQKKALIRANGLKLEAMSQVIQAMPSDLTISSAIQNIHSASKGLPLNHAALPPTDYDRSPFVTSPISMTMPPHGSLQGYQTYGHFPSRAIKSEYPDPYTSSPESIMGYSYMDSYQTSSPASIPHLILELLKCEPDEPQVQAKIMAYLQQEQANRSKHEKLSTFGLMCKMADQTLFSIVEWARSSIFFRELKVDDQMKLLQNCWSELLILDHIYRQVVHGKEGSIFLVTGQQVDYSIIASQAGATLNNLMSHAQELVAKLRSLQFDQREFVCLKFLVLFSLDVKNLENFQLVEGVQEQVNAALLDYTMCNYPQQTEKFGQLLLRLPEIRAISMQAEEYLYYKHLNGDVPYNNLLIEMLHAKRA
# NCOA2 inhibitor: human SRC2 (NCOA2) inhibition; 370,000 tested, 0.17% active; Q15596; HEK293 GAL4-SRC2 luciferase reporter, luminescence; inhibition, % at 9 µM;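 active = inhibition above the mean inhibition of all tested compounds plus 3 SD, set per campaign, cut at about 52% in these data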;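 note: 0% = DMSO treated cells and 100% = cells given Gossypol at 36 µM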
# NCOA1 inh: human NCOA1 inhibition; AID 588354; inhibition, % at 3.6 µM; 360,000 tested, 0.12% active; HEK293 GAL4-SRC1 luciferase reporter, luminescence;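 active = inhibition above the campaign mean plus 3 SD, with each screening campaign given its own cutoff, cut at about 60% in these data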;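 note: 0% = DMSO treated cells and 100% = gossypol at 36 µM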
# NCOA3 inh: inhibits human SRC3 coactivator. 360,000 tested, 0.17% active. AID 588352. HEK293 GAL4-SRC3 luciferase reporter, luminescence. Q9Y6Q9. inhibition, % at 3.6 µM;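 active = inhibition above a per-campaign cutoff, the mean of all compounds plus 3 SD, cut at about 60% in these data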;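 note: 0% = DMSO-treated cells and 100% = gossypol-treated cells at 36 µM; higher means less SRC3-driven luciferase light from the GAL4 reporter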
# The depositor's hits bear a star; ? = inconclusive; . = no result given; ! = not active in a repeat.
SMILES,LMP1 NFkB inh,NR5A2 inv ag,NCOA2 inhibitor,NCOA1 inh,NCOA3 inh
CCC(=O)N[C@@H]1C[C@@H]2O[C@@H](CO)CC[C@@H]2O[C@@H]1CCc1ccc(-c2cccc(OC)c2)cc1,.,.,9,.,.
CC(=O)c1cccc(NC(=O)Nc2ccc(C(=O)N3CCOCC3)cc2)c1,49*,24,37,24,26
COc1ccc(S(=O)(=O)NCC(c2cccnc2)N2CCN(c3ccc(F)cc3)CC2)cc1C (configuration not stated),82*,3,9,-10,-2
COc1ccc(S(=O)(=O)N2CCCCCC2)cc1C(=O)OCc1cccc(OC)c1OC,46*,-4,4,10,5
COC(=O)[C@]12C[C@H](CC(=O)NCC34CC5CC(CC(C5)C3)C4)C(=O)N(Cc3ccco3)C1=C[C@H](C(C)C)O[C@@H]2C1CC1,.,.,13,.,.
COCC(=O)N(C)[C@H]1C[C@H]2c3[nH]c4c(-c5ccccc5)cccc4c3CCN2C(=O)[C@H]1[C@H](C)O,.,.,7,.,.
O=C(C1=C[C@H](c2ccccc2)C[C@H](OCCCCO)O1)N1CCN(Cc2ccccc2)CC1,-1,-2,6,-2,0
COC(=O)CCC(=O)OC1(C)C(=O)C=C2C=C(C3CC3)N(CC3CC3)C=C2C1=O (configuration not stated),50*,0,-4,6,-9
CS(=O)(=O)CCC(C(=O)Nc1ccc2c(c1)OCO2)N1Cc2ccccc2C1=O (configuration not stated),60*,-21,-9,-11,0
CC(C)C(=O)Nc1ccc(C(=O)N/N=C/c2cc(Br)cc(Br)c2O)cc1,44*,-20,12,-5,3
COc1ccc(-n2c(C)c(C(C)=O)c3cc(OC(C)=O)ccc32)cc1,60*,31,32,62*,59
Cn1/c(=N/NC(=O)c2ccccc2Br)sc2ccccc21,49*,-68,-50,-81,-60
CC(=O)CC[C@@H]1CC[C@]2(CCCN(C(=O)c3ccco3)C2)O1,.,.,8,.,.
COc1cccc(O[C@H]2C=C[C@@H](c3ccccc3)O[C@@H]2CO)c1,.,.,-19,.,.
Cc1cc(C)n2nc(CC(=O)NC3CCCCCC3)nc2n1,64*,12,10,-3,20
O=C1C=CC(=O)C(CNc2ccc(C(=O)OCc3ccccc3)cc2)=C1,-12,-42,67*,-75,-15
Cc1ccccc1NC(=O)Nc1ccc2c(c1)C(=O)N(C)[C@H]1CC[C@H](CC(=O)NCC3CC3)O[C@@H]1CO2,.,.,-51,.,.
Nn1c(SCC(=O)NC2CCCCC2)nnc1-c1cc(-c2ccccc2)n[nH]1,.,.,-37,.,.
Cc1ccc(O)c(C(=O)c2cnn(-c3ccccc3)c2)c1,6,-54,-10,-31,-10
COC(=O)CCCNC(=O)CCc1nnc(-c2ccc(-c3ccccc3)cc2)o1,8,-23,57*,-10,-14
CCCCOc1cccc(C(=O)NCCc2ccccc2-c2ccccc2CCC(=O)NCc2ccccc2)c1,.,.,-22,.,.
CN(C)S(=O)(=O)c1cccc(NC(=S)N/N=C/c2cc(Br)ccc2O)c1,49*,4,38,24,34
COc1ccc(S(=O)(=O)N2CCCCC2)cc1NC(=O)CNc1ccccc1N1CCCC1=O,-6,-2,-37,1,-2
COc1ccc(/C=C/C(=O)Nc2ccc(OC)nc2)cc1,-14,-32,-10,-8,-5
CN(C)c1cccc(/C=C2\CC3(OC(=O)c4ccc(F)cc4)CCCN2C3)c1 (configuration not stated),.,.,-3,.,.
COC(=O)[C@]12C[C@H](CC(=O)NCCCN3CCCC3=O)C(=O)N(Cc3ccc(Cl)cc3Cl)C1=C[C@H](C1CCCC1)O[C@@H]2C,.,.,-24,.,.
Cc1ccccc1N=Nc1ccc(O)c2ncccc12,44*,4,-2,12,7
C#Cc1ccc([C@@H]2C=C(C(=O)N3CCN(Cc4ccccc4)CC3)O[C@H](OCCCCO)C2)cc1,37,89*,.,60,55
Cc1ccc(NC(=O)CN(C)C(=O)Cc2ccc(Cl)c(Cl)c2)cc1,-6,-7,-19,-1,4
